# Experimental data reported in PubChem BioAssay AID1259420 (Broad Institute, 2018).
# In all, about 1,000 compounds went through this assay and about 250 (25%) were called active. Inconclusive results (about 31%) are left out. The list is a sample of the results. Results with a measured potency or affinity are listed apart. A number with no mark means an inactive call. The rule behind the calls is not given here. Numbered stars: 1 amine (or outer) side, 2 acyl side, 3 side chain; on linkers, the order of the positions; unused ones are H or OH. Bridge positions count the residues as written; N and C are the ends. Square brackets hold non-standard residues; d marks the D form. Peptide text beside a SMILES is read from it. * marks the point of attachment. ξ: configuration not given here. pTerphenylCO(4''-OnC5H11) = CCCCCOc1ccc(-c2ccc(-c3ccc(C(=O)*)cc3)cc2)cc1; ξOrn(4,5-diOH) = O=C(C(CC(O)C(O)N[*:3])N[*:1])[*:2]; ξhTyr(βξ-OH,γξ-OH) = NC(C(=O)O)C(O)C(O)c1ccc(O)cc1; ξPro(3ξ-OH,4ξ-Me) = CC1CNC(C(=O)O)C1O; Hyp = O=C(O)[CH]1C[CH](O)CN1
# Test: T. gondii intracellular growth, IFN-gamma absent, dose response, cell-based (AID 1259420);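 note: host cells were HeLa; final incubation lasted 72 hours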
# Conditions: Toxoplasma gondii growth in host cells, no IFN-gamma
structure (smiles),measurement,setting,value
OC1(c2cccc(C(F)(F)F)c2)CCN(Cc2ccc3[nH]ccc3c2)CC1,max activity,at 19.5 µM unless noted,6.52% [at 0.16 µM]
O=C(Cc1cccnc1)N1CC(=O)N2[C@H](CO)[C@@H](c3ccc(C#CC4CCCCC4)cc3)[C@@H]2C1,max activity,at 0.6 µM,-7.69%
same,max activity,at 19.5 µM,16.4%
Cc1cc(C(=O)N2CCC(c3cc4c(ncn4C)c(NCC4CC4)n3)CC2)ccc1Cl,max activity,at 19.5 µM unless noted,13.8%
Cc1ccccc1S(=O)(=O)N1CCCCN2[C@H](C1)[C@@H](c1ccc(C#CCN(C)C)cc1)[C@@H]2CO,max activity,at 19.5 µM unless noted,-29.9% [at 10 µM]
O=S(=O)(c1ccc(F)cc1)N1CCCCN2[C@H](C1)[C@H](c1ccc(-c3cncnc3)cc1)[C@@H]2CO,max activity,at 19.5 µM unless noted,22.3%
Cc1ccccc1-c1ccc([C@H]2[C@H]3CN(S(=O)(=O)Cc4ccccc4)CCCCN3[C@H]2CO)cc1,max activity,at 19.5 µM unless noted,24.5%
Cc1ccccc1S(=O)(=O)N1CCCCN2[C@@H](CO)[C@@H](c3ccc(C#CCN(C)C)cc3)[C@@H]2C1,max activity,at 19.5 µM unless noted,48.3%
COc1cccc(-c2ccc([C@H]3[C@H](CO)N4C(=O)CN(C(=O)c5cccnc5)C[C@@H]34)cc2)c1,max activity,at 19.5 µM unless noted,-9.74% [at 1.2 µM]
O=C(C1CCOCC1)N1CC(=O)N2[C@@H](CO)[C@H](c3ccc(/C=C/c4ccccc4)cc3)[C@@H]2C1,max activity,at 19.5 µM unless noted,7.51% [at 5 µM]
CC(=O)N1CCC(N(C)Cc2cc(C(C)(C)C)n[nH]2)CC1,max activity,at 19.5 µM unless noted,-9.85%
COCC(=O)N1CCC2(CC1)CC1(CCN(CC(C)C)CC1)C(=O)N2C,max activity,at 19.5 µM unless noted,-12.4% [at 10 µM]
COc1cccc(S(=O)(=O)N2CC[C@@H]3[C@H]2c2cc(C#Cc4cccnc4)ccc2N[C@@H]3CO)c1,max activity,at 19.5 µM unless noted,17.4%
O=S(=O)(c1ccccc1F)N1CC[C@@H]2[C@H](CO)Nc3ccc(C4=CCCCC4)cc3[C@@H]21,max activity,at 19.5 µM unless noted,-15.7% [at 5 µM]
CNC(=O)NCC1CCC2(CCN(Cc3ccccc3)CC2)CO1 (stereo unspecified),max activity,at 19.5 µM unless noted,-9.71% [at 2.6 µM]
OC[C@H]1[C@H](c2ccc(-c3cccc(F)c3)cc2)[C@H]2CN(Cc3cncnc3)CCCCN21,max activity,at 19.5 µM unless noted,16.3%
N#Cc1c(N2C[C@@H]3NCCO[C@H]3C2)c(F)cc2c(=O)c(C(=O)O)cn(C3CC3)c12,max activity,at 19.5 µM unless noted,9.32% [at 1.2 µM]
Cc1ccc(N2CCC[C@]3(C(=O)O)CN(CCN(C)C)C[C@H]3C2)nn1,max activity,at 19.5 µM unless noted,-23.7% [at 5 µM]
COc1cccc(-c2nn(CC3CC3)c3c2[C@@H]2CN(Cc4ccccc4)C[C@@H]2C3)c1,max activity,at 19.5 µM unless noted,19.1%
Cc1ccc(Cl)cc1N(CC(=O)Nc1c(F)cccc1F)S(C)(=O)=O,max activity,at 19.5 µM unless noted,8.21% [at 1.2 µM]
CC(=O)NCC(=O)N1CCC2(CC1)CC(c1ccccc1)C(=O)N2 (stereo unspecified),max activity,at 19.5 µM unless noted,-12.4% [at 10 µM]
CN1CCN(C(=O)Cc2ccsc2)Cc2cccnc21,max activity,at 19.5 µM unless noted,-16.3% [at 2.6 µM]
CN(C)CCO[C@@H]1CN(C(=O)Cc2ccsc2)[C@H]2CCCO[C@@H]12,max activity,at 19.5 µM unless noted,-11.4% [at 10 µM]
Cc1ccsc1C(=O)N1CCc2nc(-c3cnn(C)c3)nc(NC(C)C)c2C1,max activity,at 19.5 µM unless noted,-6.87%
Cc1ccccc1-c1ccc([C@@H]2[C@H]3CN(C(=O)c4ccncc4)CC(=O)N3[C@H]2CO)cc1,max activity,at 19.5 µM unless noted,7.3% [at 5 µM]
CN1[C@@H]2Cn3c(ccc(/C=C/c4ccccc4)c3=O)[C@H]1[C@@H](C(=O)NC1Cc3ccccc3C1)[C@@H]2CO,max activity,at 19.5 µM unless noted,-16.6% [at 2.6 µM]
Cc1cnn(C(C)C(=O)N2CCc3[nH]nc(-c4ccc(F)c(F)c4)c3C2)c1 (stereo unspecified),max activity,at 19.5 µM unless noted,14% [at 0.16 µM]
Nc1ccc(S(=O)(=O)NC(=O)c2ccccc2)cc1,max activity,at 19.5 µM unless noted,6.39% [at 0.3 µM]
CO[C@H]1CCN(c2ccc(C)nn2)[C@H]1Cc1cnn(C)c1,max activity,at 19.5 µM unless noted,46.8%
C[C@]12CCC3=C4CCC(=O)C=C4CC[C@H]3[C@@H]1CC[C@@]2(O)CC#N,max activity,at 19.5 µM unless noted,-3.24% [at 0.3 µM]
C=CCO[C@@H]1CCN(c2cc(OC)ncn2)[C@H]1Cc1cnn(C)c1,max activity,at 19.5 µM unless noted,-8.84% [at 5 µM]
Cc1nnc(N2C[C@@H](Oc3ncccc3F)[C@@H]3OCCC[C@@H]32)s1,max activity,at 19.5 µM unless noted,-11.4% [at 0.16 µM]
Cc1ccc(-c2cc(C(F)(F)F)nn2-c2ccc(S(N)(=O)=O)cc2)cc1,max activity,at 19.5 µM unless noted,-6.96% [at 0.08 µM]
COc1ccc(CN2C[C@@H]3C[C@H](C(=O)Nc4ccccc4)[C@@H](C2)O3)cc1,max activity,at 19.5 µM unless noted,24.7%
CCCNC(=O)C[C@H]1CC[C@@H]2[C@H](COC[C@H](O)CN2C(=O)Nc2ccc(Cl)c(Cl)c2)O1,max activity,at 19.5 µM unless noted,22.5%
CCCNC(=O)[C@@H]1[C@@H](CO)[C@@H]2Cn3c(ccc(C4=CCCCC4)c3=O)[C@@H]2N1Cc1ccccc1F,max activity,at 19.5 µM unless noted,15.2%
O=C(c1ccc[nH]1)N1CCC2(CC1)COCCN(c1ncccn1)C2,max activity,at 10 µM,-14%
same,max activity,at 19.5 µM,9.97%
CC(C)CCN1Cc2c(C(=O)NC3CCCCC3)ncn2-c2ccccc2S1(=O)=O,max activity,at 19.5 µM unless noted,17.3%
CO[C@@H]1CCN(c2ncccn2)C[C@@H]1Cc1cccc(C)c1,max activity,at 19.5 µM unless noted,13.3%
"CCCCCOc1ccc(-c2ccc(-c3ccc(C(=O)NC4CC(O)C(O)NC(=O)C5C(O)C(C)CN5C(=O)C(C(C)O)NC(=O)C(C(O)C(O)c5ccc(O)cc5)NC(=O)C5CC(O)CN5C(=O)C(C(C)O)NC4=O)cc3)cc2)cc1 (stereo not drawn) ({pTerphenylCO(4''-OnC5H11)}-[ξOrn(4,5-diOH)]T[Hyp][ξhTyr(βξ-OH,γξ-OH)]T[ξPro(3ξ-OH,4ξ-Me)]; lactam 1-C; configuration not given here)",max activity,at 19.5 µM unless noted,7.96% [at 0.6 µM]
O=C1N(c2ccccc2)c2ccccc2C1(Cc1ccncc1)Cc1ccncc1,max activity,at 19.5 µM unless noted,-9.88% [at 5 µM]
C/C=C/c1ccc(C2[C@H]3CNC[C@@H]2N3S(=O)(=O)c2ccccc2C)cc1 (stereo partly specified),max activity,at 19.5 µM unless noted,20.6%
O=C(C[C@@H]1CC[C@H]2[C@@H](COC[C@H](O)CN2Cc2ccc(Oc3ccccc3)cc2)O1)N1CCN(c2ccccc2)CC1,max activity,at 19.5 µM unless noted,-11.8% [at 1.2 µM]
O=C(C[C@H]1CC[C@@H]2[C@H](COC[C@H](O)CN2Cc2cc(F)ccc2F)O1)NCc1ccc(Oc2ccccc2)cc1,max activity,at 19.5 µM unless noted,29.1% [at 10 µM]
O=C(C[C@H]1CC[C@H]2[C@@H](COC[C@H](O)CN2S(=O)(=O)c2ccccc2)O1)NCC1CCCCC1,max activity,at 19.5 µM unless noted,-7.1% [at 0.3 µM]
O=C(C[C@H]1CC[C@@H]2[C@H](COC[C@@H](O)CN2Cc2ccc(Oc3ccccc3)cc2)O1)N1CCN(c2ccccc2)CC1,max activity,at 19.5 µM unless noted,17.6%
O=C(C[C@@H]1CC[C@@H]2[C@H](COC[C@H](O)CN2S(=O)(=O)c2ccccc2F)O1)N1CCC(Cc2ccccc2)CC1,max activity,at 19.5 µM unless noted,-4.67% [at 0.3 µM]
O=C(C[C@@H]1CC[C@@H]2[C@H](COC[C@@H](O)CN2C(=O)Nc2cc(Cl)cc(Cl)c2)O1)N1CCOCC1,max activity,at 19.5 µM unless noted,-20.4% [at 10 µM]
CCCNC(=O)C[C@H]1CC[C@H]2[C@@H](COC[C@@H](O)CN2C(=O)Nc2ccc(Cl)c(Cl)c2)O1,max activity,at 19.5 µM unless noted,-10.6% [at 10 µM]
O=C(C[C@H]1CC[C@H]2[C@@H](COC[C@@H](O)CN2Cc2cc(F)ccc2F)O1)NCc1ccc(Oc2ccccc2)cc1,max activity,at 19.5 µM unless noted,24%
